Screen size: about 1,400 compounds; about 350 (25%) were called active. Not shown: some 2% with an inconclusive outcome. How the calls were made is not given here. These entries were drawn from the full list. Potency and affinity values are given separately.
Experiment: inhibitors of Clostridioides difficile proliferation – 4-point retest, confirmation (AID 1224921);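 further: plate controls were DMSO wells for no effect and levofloxacin 16 µg/mL wells for full effect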
Conditions: Clostridioides difficile clinical isolate growth, OD600, 24 h, hits give low values; at 30 µM unless noted

Max activity, inactive:
CCCNC(=O)Nc1ccc2c(c1)C(=O)N(C)C[C@H](OC)[C@H](C)CN(C)[C@@H](C)CO2 -3.68% [at 0.5 µM]
C[C@@H]1CN([C@H](C)CO)C(=O)c2c(c3ccccc3n2C)-c2ccccc2CO[C@@H]1CN(C)C(=O)N[C@H](C)c1ccccc1 9.23% [at 35 µM]
CCCNC(=O)Nc1ccc2c(c1)C(=O)N(C)C[C@@H](OC)[C@@H](C)CN(CC1CCCC1)[C@@H](C)CO2 -4.03% [at 1.95 µM]
O=C(C[C@@H]1CC[C@@H]2[C@H](COC[C@H](O)CN2CC2CCCCC2)O1)NCc1ccc(Cl)cc1 22.4% [at 8 µM]
CO[C@H]1CN(C)C(=O)c2ccc(NC(=O)c3ccc(F)cc3)cc2OC[C@H](C)N(C(=O)CN(C)C)C[C@H]1C -10.1%
O=C(C[C@H]1C[C@H]2c3cc(NC(=O)CC4CC4)ccc3O[C@H]2[C@@H](CO)O1)NCc1cccc(F)c1 -3.04% [at 1.95 µM]
Cc1ccc(-c2ccc3c(c2)O[C@H](CN(C)Cc2ccncc2)[C@H](C)CN([C@H](C)CO)S3(=O)=O)cc1 34.8%
C[C@H](CO)N1C[C@H](C)[C@H](CN(C)Cc2cccc(C(=O)O)c2)OCc2ccccc2-c2c(n(C)c3ccccc23)C1=O -7.45% [at 0.5 µM]
CC1=CC2(CO)C(=O)[C@]3(CO3)[C@H]1[C@H]1[C@]2(C)C=C(CO)C(=O)[C@]12CO2 15.6%
Cc1ccc(F)cc1S(=O)(=O)N[C@@H]1CCN(Cc2ccc(OC(C)C)cc2)C1 34.7% [at 8 µM]
C[C@@H]1CN([C@H](C)CO)C(=O)c2c(c3ccccc3n2C)-c2ccccc2CO[C@H]1CN(C)C(=O)c1ccncc1 18.8%
COc1ccccc1-c1ccc2c(c1)O[C@H](CN(C)C(=O)c1ccccc1)[C@H](C)CN([C@@H](C)CO)S2(=O)=O 42.3%
C[C@H](CO)N1C[C@H](C)[C@@H](CN(C)S(=O)(=O)c2ccsc2)OCc2ccccc2-c2ccccc2C1=O 26.8%
CO[C@@H]1CN(C)C(=O)c2ccc(NS(=O)(=O)CC(F)(F)F)cc2OC[C@@H](C)N(C(=O)NC(C)C)C[C@H]1C 14.6%
Cc1noc(C)c1NC(=O)N(C)C[C@@H]1Oc2ccc(NC(=O)CCCCCC(=O)Nc3ccccc3N)cc2C(=O)N([C@@H](C)CO)C[C@@H]1C -8.05% [at 1.8 µM]
CO[C@H]1CN(C)C(=O)c2cc(NC(=O)NC3CCCCC3)ccc2OC[C@@H](C)N(CCc2ccccc2)C[C@H]1C 25.3%
CC(C)CC#Cc1ccc2c(c1)O[C@H](CN(C)Cc1ccncc1)[C@@H](C)CN([C@H](C)CO)S2(=O)=O 17.5%
C[C@@H]1CN([C@@H](C)CO)C(=O)c2cc(/C=C/c3ccccc3)cnc2O[C@H]1CN(C)C(=O)CN(C)C 18%
COCC#Cc1ccc2c(c1)O[C@@H](CN(C)Cc1ccncc1)[C@@H](C)CN([C@H](C)CO)S2(=O)=O 17.6%
O=C(NCCc1ccccc1)[C@H]1[C@H](CO)[C@H]2Cn3c(cccc3=O)[C@@H]1N2C(=O)C1CC1 -7.04%
C[C@H](CO)N1C[C@H](C)[C@@H](CN(C)Cc2cccnc2)Oc2cc(C#CC3CC3)ccc2S1(=O)=O 21.4%
CCCN1C[C@@H](C)[C@H](OC)CN(C)C(=O)c2cc(NC(=O)c3ccc4c(c3)OCO4)ccc2OC[C@H]1C 14.6% [at 35 µM]
C[C@@H]1CN([C@H](C)CO)C(=O)c2ccccc2-c2ccccc2CO[C@H]1CN(C)C(=O)CCN(C)C -7.05% [at 0.5 µM]
COc1ccc(CN(C)C[C@H]2Oc3ccc(NC(=O)Nc4ccc(C(F)(F)F)cc4)cc3C(=O)N([C@@H](C)CO)C[C@H]2C)cc1 -5.09% [at 0.5 µM]
CO[C@@H]1CN(C)C(=O)c2ccc(NS(=O)(=O)c3ccccc3C)cc2OC[C@H](C)N(S(C)(=O)=O)C[C@H]1C -9.59% [at 8 µM]
CNC[C@@H]1Oc2cc(-c3cccnc3)ccc2S(=O)(=O)N([C@H](C)CO)C[C@H]1C 14.8%
C[C@H]1CN([C@@H](C)CO)C(=O)c2ccccc2-c2ccccc2CO[C@H]1CN(C)S(=O)(=O)c1ccsc1 -19.4%
Cc1ccc(-c2ccc3c(c2)O[C@H](CN(C)Cc2cccnc2)[C@H](C)CN([C@H](C)CO)S3(=O)=O)cc1 17.6%
CCCNC(=O)Nc1ccc2c(c1)C(=O)N(C)C[C@H](OC)[C@@H](C)CN(C)[C@@H](C)CO2 4.84% [at 8 µM]
COCCNC(=O)C[C@@H]1CC[C@H]2[C@@H](COc3ccc(NS(=O)(=O)c4ccc(Cl)cc4)cc3C(=O)N2C)O1 14.3%
CC(C)Cc1ccc(CN2CC[C@@H](NS(=O)(=O)c3ccccc3)C2)cc1 -12% [at 0.5 µM]
CCCNC(=O)Nc1ccc2c(c1)C(=O)N(C)C[C@H](OC)[C@@H](C)CN(C(C)=O)[C@H](C)CO2 -7.56% [at 1.95 µM]
CO[C@H]1CN(C)C(=O)c2ccc(NS(=O)(=O)c3ccc(C)cc3)cc2OC[C@H](C)N(C(=O)NC(C)C)C[C@H]1C -11.4% [at 1.95 µM]
C/C=C/c1ccc2c(c1)O[C@H](CN(C)C(=O)c1ccc(F)cc1)[C@H](C)CN([C@@H](C)CO)S2(=O)=O 18.5%
CO[C@H]1CN(C)C(=O)c2cc(NC(C)=O)ccc2OC[C@@H](C)N(Cc2nccs2)C[C@H]1C -12.5% [at 8 µM]
CO[C@@H]1CN(C)C(=O)c2cc(NC(C)=O)ccc2OC[C@H](C)N(CC2CCCCC2)C[C@@H]1C 16.5%
CC(=O)N[C@H]1CC[C@@H](CCNC(=O)Nc2ccc(C(F)(F)F)cc2)O[C@H]1CO 10.2% [at 7.5 µM]
CC(=O)N[C@@H]1CC[C@H](CCNC(=O)Nc2ccc(C(F)(F)F)cc2)O[C@@H]1CO 16.8% [at 8 µM]
C[C@H]1CN([C@@H](C)CO)S(=O)(=O)c2ccc(C3=CCCCC3)cc2O[C@H]1CN(C)C(=O)C1CCCCC1 30.6%
C[C@@H]1CN([C@H](C)CO)C(=O)c2cc(Br)cnc2O[C@H]1CN(C)C(=O)c1ccccc1 -3.07% [at 8 µM]
C[C@H]1CN([C@@H](C)CO)S(=O)(=O)c2ccc(C#CC3CCCCC3)cc2O[C@H]1CN(C)Cc1cccnc1 35.6%
CO[C@H]1CN(C)C(=O)c2cc(NC(=O)c3ccc(F)cc3)ccc2OC[C@@H](C)N(C(C)=O)C[C@H]1C -8.16% [at 1.95 µM]
C[C@H](C(=O)N(C)C[C@H]1OCc2ccccc2-c2ccccc2C(=O)N([C@@H](C)CO)C[C@H]1C)c1ccccc1 18.3%
C[C@@H]1CN([C@H](C)CO)C(=O)c2cc(NC(=O)Nc3cccc4ccccc34)ccc2O[C@@H](C)CCCCO[C@H]1CN(C)S(=O)(=O)c1ccc(F)cc1 36.9%
C[C@@H]1CN([C@@H](C)CO)C(=O)Cc2cc(NC(=O)NC3CCCCC3)ccc2O[C@@H]1CN(C)S(=O)(=O)c1ccc(Cl)cc1 20.4%
C[C@@H]1CN([C@@H](C)CO)S(=O)(=O)c2ccc(C#CC3CC3)cc2O[C@H]1CN(C)Cc1cccnc1 34.2%
CCCNC(=O)N1C[C@H](C)[C@@H](OC)CN(C)C(=O)c2cc(NC(C)=O)ccc2OC[C@@H]1C -10.9% [at 1.95 µM]
COc1ccc(NC(=O)N[C@@H]2C=C[C@H](CC(=O)NC3CCCCC3)O[C@@H]2CO)cc1 13.1% [at 1.95 µM]
CCC(=O)N(C)C[C@@H]1Oc2cc(C#CCC3CCCC3)ccc2S(=O)(=O)N([C@@H](C)CO)C[C@H]1C 27.8%
O=C(C[C@H]1C=C[C@H](NC(=O)CCN2CCCCC2)[C@H](CO)O1)Nc1ccc(-c2ccccc2)cc1 11.2%
CCCC#Cc1ccc([C@@H]2[C@H](C#N)N(S(=O)(=O)c3cccc(F)c3)[C@H]2CO)cc1 21.1%
COc1ccc(NC(=O)N(C)C[C@@H]2Oc3ncc(-c4cccnc4)cc3C(=O)N([C@@H](C)CO)C[C@@H]2C)cc1 -18.5% [at 8 µM]
CC(C)CC#Cc1ccc2c(c1)O[C@@H](CN(C)C(=O)c1ccccc1F)[C@@H](C)CN([C@@H](C)CO)S2(=O)=O 18%
O=C(C[C@H]1CC[C@H]2[C@@H](COC[C@@H](O)CN2Cc2cccc(Cl)c2)O1)NCC1CCCCC1 11.9% [at 8 µM]
COc1ccccc1S(=O)(=O)N(C)C[C@H]1Oc2cc(C#CCC(C)C)ccc2S(=O)(=O)N([C@@H](C)CO)C[C@@H]1C 10.5%
C[C@H]1CN([C@@H](C)CO)S(=O)(=O)c2ccc(Br)cc2O[C@@H]1CN(C)Cc1cccc(F)c1 41.5%
C[C@H]1CN([C@@H](C)CO)C(=O)c2c(c3ccccc3n2C)-c2ccccc2CO[C@H]1CN(C)S(=O)(=O)CC(F)(F)F 14.7%
CCCC(=O)Nc1ccc2c(c1)OC[C@H](C)N(Cc1ccncc1)C[C@@H](C)[C@H](OC)CN(C)C2=O 14.3%
CCCN1C[C@@H](C)[C@@H](OC)CN(C)C(=O)c2cc(NC(=O)CC)ccc2OC[C@H]1C -7.79% [at 0.5 µM]

Reference: PubChem BioAssay AID1224921 (Broad Institute, 2016)
